68 molecules from ChEMBL document CHEMBL1201862, “PubChem BioAssay data set” (2004) can be followed below.

SMILES strings stand for the structures. Values joined by “and” are separate entries in the source; they are usually repeats but may differ in a detail not shown here. Identical values can stand only once. About 2,100 (0.53%) of roughly 400,000 compounds were called active. Inconclusive results (about 14%) are left out. How the calls were made is not given here. For the sample, actives were picked, then their nearest neighbours and some compounds at random.

The assay deals with Ataxin-2 (Homo sapiens) (UniProt Q99700). Briefly: qHTS for Inhibitors of ATXN expression. The format is functional. (In general: Quantitative high-throughput screening tests each substance at several concentrations.)
Sequence of Ataxin-2 (Homo sapiens) (Q99700 whole entry): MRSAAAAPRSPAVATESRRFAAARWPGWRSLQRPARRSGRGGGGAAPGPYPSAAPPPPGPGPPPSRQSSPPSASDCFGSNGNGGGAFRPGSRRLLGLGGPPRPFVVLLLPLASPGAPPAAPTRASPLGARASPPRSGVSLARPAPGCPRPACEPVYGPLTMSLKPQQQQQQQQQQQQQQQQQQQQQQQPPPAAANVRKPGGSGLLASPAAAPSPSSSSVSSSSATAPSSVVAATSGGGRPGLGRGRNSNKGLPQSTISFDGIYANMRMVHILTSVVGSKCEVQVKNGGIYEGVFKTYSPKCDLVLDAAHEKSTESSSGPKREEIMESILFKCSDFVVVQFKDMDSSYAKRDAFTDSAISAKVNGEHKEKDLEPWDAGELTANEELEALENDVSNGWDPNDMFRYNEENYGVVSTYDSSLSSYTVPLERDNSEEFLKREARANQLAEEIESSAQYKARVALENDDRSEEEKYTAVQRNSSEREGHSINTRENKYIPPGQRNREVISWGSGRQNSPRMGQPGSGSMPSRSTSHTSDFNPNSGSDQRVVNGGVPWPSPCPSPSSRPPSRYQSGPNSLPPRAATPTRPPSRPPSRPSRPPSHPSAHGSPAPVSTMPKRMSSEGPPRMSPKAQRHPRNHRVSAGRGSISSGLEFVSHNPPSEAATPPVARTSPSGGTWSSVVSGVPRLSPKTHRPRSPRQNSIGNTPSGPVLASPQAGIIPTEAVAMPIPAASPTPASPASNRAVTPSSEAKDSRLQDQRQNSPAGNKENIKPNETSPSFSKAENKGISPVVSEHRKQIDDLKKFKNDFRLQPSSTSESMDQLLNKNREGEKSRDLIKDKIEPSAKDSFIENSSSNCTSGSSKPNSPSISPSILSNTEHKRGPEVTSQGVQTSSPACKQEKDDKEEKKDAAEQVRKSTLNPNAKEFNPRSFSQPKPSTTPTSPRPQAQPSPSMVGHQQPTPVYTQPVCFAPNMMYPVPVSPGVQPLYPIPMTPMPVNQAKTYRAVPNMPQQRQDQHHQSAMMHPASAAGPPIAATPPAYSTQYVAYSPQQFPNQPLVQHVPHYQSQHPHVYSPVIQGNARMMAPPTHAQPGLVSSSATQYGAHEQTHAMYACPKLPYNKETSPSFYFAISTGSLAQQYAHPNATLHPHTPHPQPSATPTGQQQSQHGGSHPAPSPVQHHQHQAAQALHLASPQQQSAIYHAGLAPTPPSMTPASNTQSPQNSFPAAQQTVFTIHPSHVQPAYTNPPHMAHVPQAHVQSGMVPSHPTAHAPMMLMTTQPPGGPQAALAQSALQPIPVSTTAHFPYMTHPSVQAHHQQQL
As to `COc1ccc(NC(=O)c2cc(S(=O)(=O)N3CCCC3)ccc2C)cn1`, the Potency result is “inactive”.
In the case of `NC(=O)c1ccc(NC(=O)CNC(c2ccccc2)c2ccccc2)cc1`, the Potency result is “inactive”.
To `O=c1[nH]c(=O)c2nc(-c3ccc(Cl)cc3)cnc2[nH]1` belongs “inactive”; to `Cc1cccn2c(=O)c3cc(C(=O)NCC4CCCO4)c(=N)n(Cc4cccnc4)c3nc12` (stereo not drawn), “inactive”.
As for `C[C@@H]1C(c2cccc(Cl)c2)=NN(c2ccc(Br)cc2)[C@H]1C(=O)N1CCOC1=O`, the Potency result was “inactive”.
Take `CC(=O)[C@]1(O)Cc2c(O)c3c(c(O)c2[C@@H](O[C@H]2C[C@H](N)[C@H](O)[C@H](C)O2)C1)C(=O)c1ccccc1C3=O`: the Potency was 35.5 µM (active) and 20 µM (active).
With `CN1CCN(C2Cc3ccccc3Sc3ccc(Cl)cc32)CC1` (stereo not drawn), the Potency is 22.4 µM (active) and 28.2 µM (active).
Consider `Cc1cnc(NC(=O)CSc2nnc3ncccn23)s1`, for which the Potency result is “inactive”.
Take `Cc1snc(SCC(=O)c2ccc(F)cc2)c1C#N`: the Potency entry was “inactive”.
To `O=C(Cn1[nH]c(=O)c2ccccc2c1=O)OCC(=O)c1ccc(F)c(F)c1` belongs “inactive”; to `O=C(O)/C=C/C(=O)NNc1ccc([N+](=O)[O-])cc1`, 13.4 µM (active).
Turning to `O=C(CC1C(=O)NC2CCCCC2N1C(=O)c1ccc([N+](=O)[O-])cc1)Nc1ccccc1` (stereo not drawn), the Potency result was “inactive”.
The entry for `CCCCN(CCCC)S(=O)(=O)c1ccc(C(=O)Nc2sc3c(c2C(N)=O)CCN(CC)C3)cc1` is “inactive”; for `O=C(CCS(=O)(=O)c1ccccc1)Nc1nc2c(s1)COc1ccccc1-2` it is 33.6 µM (active); for `CC1(C)Nc2ccccc2C(=O)N1c1ccc(Br)cc1` it is “inactive”.
`CCC(=C(c1ccc(OC)cc1)c1ccc(OC)cc1)c1cn(CC(O)CN2CCN(C)CC2)c2ccccc12` (stereo not drawn): the Potency was 39.8 µM (active).
The figure for `Cc1ccc2sc(N(CCCN(C)C)C(=O)c3ccc(S(=O)(=O)N(C)C4CCCCC4)cc3)nc2c1C` is 25.1 µM (active); for `COc1ccc(/C=C/CN2CCN(CC(C)C)C(CCO)C2)cc1` (stereo not drawn) it is “inactive”.
Regarding `N=C(NOC(=O)CCCOc1ccccc1)c1cccc(Br)c1`, the Potency result is “inactive”.
As for `CCc1c(-c2ccccc2)nc2nc(C)c(C)nn12`, the Potency result was “inactive”.
For the molecule `CCOC(=O)Cc1csc(N/C=C2/C(=O)N(c3ccccc3C(F)(F)F)C(=O)c3ccccc32)n1`, the Potency entry is “inactive”.
To `CCOC(=O)c1cc(C(=O)c2cc(Cl)ccc2O)coc1=N` belongs “inactive”; to `Cc1ccc2nc(-c3ccc(NS(=O)(=O)c4ccc(F)cc4)cc3)sc2c1`, “inactive”; to `CCN1CCN(c2cc(C)c3cc(NC(=O)c4cc(Br)ccc4Cl)ccc3n2)CC1`, 31.6 µM (active).
The entry for `COc1ccc(NC2=C(C(C)=O)C(c3ccc(OC)cc3)C(C(C)=O)C(C)(O)C2)cc1` (stereo not drawn) is “inactive”; for `CCCOc1ccc(C2C(C(=O)OC)=CN(CCOC)C=C2C(=O)OC)cc1` it is “inactive”.
The entry for `COc1ccc(N2C3=C(C(=O)CC(C)(C)C3)C(c3ccccc3OC)C3=C2CC(C)(C)CC3=O)cc1` is “inactive”; for `Cc1ccc(C)c(N(C(=O)c2snc(C(N)=O)c2N)C(C(=O)NCC2CCCO2)c2ccc(C)o2)c1` (stereo not drawn) it is “inactive”.
`COc1ccccc1[C@@H]1C(c2cccc(C)c2)=NN(c2ccccc2)[C@H]1C(=O)N1CCOC1=O`: the Potency result was “inactive”.
On to `CCC1=NN(C(=O)c2ccccc2O)C(O)(c2ccccc2)C1` (stereo not drawn), for which the Potency is 25.1 µM (active).
With `COCCCNC(=S)N/N=C/c1ccc2c(c1)OCO2`, the Potency entry is “inactive”.
As to `NS(=O)(=O)c1cccc(NC(=O)CSc2n[nH]c(-c3cccs3)n2)c1`, the Potency result was “inactive”.
With `COc1cccc(Cc2nc3ccccc3nc2SCC(=O)NCCc2ccccc2)c1`, the Potency is 35.5 µM (active).
To `Cc1ccc(S(=O)(=O)c2cc3ccc(O)cc3oc2=O)cc1C` belongs “inactive”.
For the molecule `COc1ccc(/N=c2\oc3c(OC)cccc3cc2C(=O)NCc2ccco2)c(OC)c1`, the Potency is 22.4 µM (active).
As for `O=C1/C(=C\NCc2ccccn2)c2ccccc2C(=O)N1c1ccccc1Cl`, the Potency result is “inactive”.
`CCCc1cc(=O)oc2c3c(ccc12)OCN(Cc1ccccc1OC)C3`: the Potency entry is “inactive”.
For `O=C(NNC(=O)c1ccc(Cl)cc1Cl)c1cnccn1`, the Potency result is “inactive”.
On to `O=C(Cc1ccccc1)Nc1cc([N+](=O)[O-])ccc1N1CCOCC1`, for which the Potency result is “inactive”.
For the molecule `[O-][n+]1onc2c1CCc1nnc(-c3ccccc3)cc1-2`, the Potency was 39.8 µM (active).
Take `COc1ccc(N2CCN(C(=O)COC(=O)CCc3ccccc3)CC2)cc1`: the Potency result was “inactive”.
To `COc1ccc(OCC(O)CNC(=O)c2c(-c3ccccc3)noc2C)cc1` (stereo not drawn) belongs “inactive”.
In the case of `Cc1ccc2oc(C(=O)NCC(c3ccc(Cl)cc3)N3CCOCC3)c(C)c2c1` (stereo not drawn), the Potency was 39.8 µM (active).
As to `Cc1ccc(OCC(=O)N(Cc2ccco2)C2CCS(=O)(=O)C2)cc1C` (stereo not drawn), the Potency entry is “inactive”.
Take `O=c1c2cc(F)ccc2sn1-c1ccc(F)cc1`: the Potency was 35.5 µM (active).
Regarding `COc1ccc(-c2nn(-c3ccccc3)cc2/C=N/N2C(=O)CSC2=S)cc1`, the Potency was 39.8 µM (active).
For the molecule `COc1ccc(C2C3=C(CCCC3=O)N(CC(=O)O)C3=C2C(=O)CCC3)cc1Cl`, the Potency entry was “inactive”.
On to `N#Cc1c(C(F)(F)F)cc(-c2ccco2)nc1SCc1ccncc1`, for which the Potency entry is “inactive”.
As for `O=C1OCCN1C(=O)[C@H]1[C@H](c2ccc(F)cc2)C(c2ccccc2)=NN1c1ccccc1`, the Potency entry is “inactive”.
With `COc1ccc(-c2cc(=O)oc3c(O)c(O)ccc23)cc1`, the Potency entry was “inactive”.
`Cc1cc(NC(C)C)n2c(nc3ccccc32)c1C#N`: the Potency result was “inactive”.
As to `Cc1ccc(C2C=C(c3ccc4c(c3)OCO4)Nc3ncnn32)cc1` (stereo not drawn), the Potency result is “inactive”.
As to `CCOc1ccc(Nc2nc(N)nc(CSC(=S)N3CCN(c4ccccc4)CC3)n2)cc1`, the Potency entry was “inactive”.
In the case of `Cc1nc2sc(C(=O)OC(C)C)c(N)c2c(C)c1C`, the Potency result was “inactive”.
As to `COC(=O)/C(=C1/Oc2cc(C)oc(=O)c2S1)C(F)(F)F`, the Potency was 20 µM (active).
Take `CCOC(=O)N1CCN(C(=O)C2CCN(C(=O)c3ccccc3C)CC2)CC1`: the Potency is 35.5 µM (active).
As to `Cc1ccc(-n2c(=O)c(C#N)cc3c(=O)n4ccccc4nc32)cc1C`, the Potency result was “inactive”.
`COc1ccc(Sc2ccc(-c3nc4cnccn4c3NC3CCCCC3)cc2OC)cc1`: the Potency result is “inactive”.
`O=c1c(Cl)cc(Cl)nn1-c1ccccc1`: the Potency was 25.1 µM (active).
Regarding `CN(C)CCCn1c(N)c(C#N)c2nc3ccccc3nc21`, the Potency entry was “inactive”.
The entry for `O=C(O)c1cc(Cl)ccc1-c1ccc(/C=C/c2cc(C(F)(F)F)nc(O)n2)o1` is “inactive”.
For `CCN(CC)c1ccc2cc(S(=O)(=O)c3ccc(C)cc3)c(=O)oc2c1`, the Potency entry was “inactive”.
The figure for `CCCCN(CC)C(=O)c1nn(-c2ccc(OC)cc2)c(=O)c2c1c1ccccc1n2C` is 20 µM (active).
Consider `Cn1c(Cl)cnc1C1CC(=O)c2cc(Cl)ccc2O1` (stereo not drawn), for which the Potency was 39.8 µM (active).
Turning to `Cc1ccc(C2CC(c3cccs3)=NN2C(=O)CCl)cc1` (stereo not drawn), the Potency was 25.1 µM (active).
With `O=C(NCC1Cc2cccc(-c3cccnc3)c2O1)c1ccc2cc[nH]c2c1` (stereo not drawn), the Potency entry is “inactive”.
For the molecule `COc1ccc(-n2nc(C(=O)NCC(=O)Nc3ccc(F)cc3)c3ccccc3c2=O)cc1`, the Potency entry was “inactive”.
As for `CCOC(=O)C1CCN(C(=O)c2cc3c(=O)n4ccccc4nc3n2C)CC1`, the Potency result is “inactive”.
